Screening results deposited in PubChem by National Center for Advancing Translational Sciences (NCATS).
A selection: hits, their analogues and other compounds. The true share with any hit is near 3.1%.
TrxR1 substrate – qHTS Assay for Substrates of Mammalian Selenoprotein Thioredoxin Reductase 1 (TrxR1): qHTS | purified TrxR1 substrate turnover, NADPH consumption readout | Potency, µM (doses to about 114 µM), for the others: top-dose activity change, negative = substrate turnover | 0.01% of 390,000 active; note: % is set by controls: 0 for no effect and ±100 for the full control effect; nearly all actives have a fitted effect of over 50% in size
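Rat TrxR1, dispensed at 90 nM, was prereduced with 400 uM NADPH (final) for 5 min at ~22 deg C, then incubated with compound 15 min before 400 uM selenite. A first-read NADPH fluorescence drop versus no-compound background flagged substrates.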
mIDH1 inhibitor – qHTS for Inhibitors of mutant isocitrate dehydrogenase 1 (IDH1): qHTS. Isocitrate dehydrogenase [NADP] cytoplasmic (Homo sapiens), O75874. IDH1-R132H enzyme, NADPH consumption, diaphorase/resazurin fluorescence. Potency, µM (doses to about 76.6 µM), for inactives: at the highest dose activity change, negative = inhibition, hits mostly inhibitors. 0.093% of 390,000 active. AID 602179, 2012; note: % is set by controls: 0 for no effect and ±100 for the full control effect; nearly all actives have a fitted effect of over 65% in size
Target sequence (O75874 whole entry R132H, stated change not applied): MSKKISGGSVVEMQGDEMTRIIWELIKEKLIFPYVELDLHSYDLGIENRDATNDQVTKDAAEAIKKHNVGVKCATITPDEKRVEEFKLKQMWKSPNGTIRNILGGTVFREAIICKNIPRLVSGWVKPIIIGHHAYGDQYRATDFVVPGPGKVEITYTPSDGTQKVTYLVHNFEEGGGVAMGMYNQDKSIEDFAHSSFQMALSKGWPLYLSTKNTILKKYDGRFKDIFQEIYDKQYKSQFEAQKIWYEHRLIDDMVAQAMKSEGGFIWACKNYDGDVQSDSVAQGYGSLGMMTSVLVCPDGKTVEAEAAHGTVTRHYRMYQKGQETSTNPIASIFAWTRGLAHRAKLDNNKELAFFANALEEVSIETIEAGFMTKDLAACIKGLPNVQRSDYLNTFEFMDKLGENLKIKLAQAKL
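IDH1-R132H (0.5 ug/mL dispensed) in pH 7.5 Tris buffer was preincubated 30 min with compound, then given a substrate mix of 0.016 mM NADPH and 2 mM alpha-KG for 80 min at room temperature; remaining NADPH was read by diaphorase/resazurin fluorescence.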
TrxR1 inh – qHTS Assay for Inhibitors of Mammalian Selenoprotein Thioredoxin Reductase 1 (TrxR1): qHTS; 1% of 390,000 active; recombinant rTrxR1, NADPH fluorescence consumption, selenite substrate; Potency, µM (series often up to 114 µM), for inactives: top-dose activity change, negative = inhibition, hits mostly inhibitors; Thioredoxin reductase 1, cytoplasmic (Rattus norvegicus), O89049; note: % is set by controls: 0 for no effect and ±100 for the full control effect; nearly all actives have a fitted effect of over 65% in size
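Rat TrxR1 (90 nM in the dispensed reagent) was pre-reduced with 400 uM NADPH for 5 min at room temperature, then incubated with compound for 15 min. After 400 uM selenite was added, NADPH fluorescence (Ex 340/Em 450 nm) was followed for 8 min.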
Nrf2 block – Nrf2 qHTS screen for inhibitors. Potency, µM (series often up to 46 µM), inactives show at the highest dose activity change, negative = inhibition, hits mostly inhibitors. A549 ARE-Fluc reporter, luciferase luminescence, 18-24 h. 2.1% of 360,000 active; note: % is set by controls: 0 for no effect and ±100 for the full control effect; nearly all actives have a fitted effect of over 60% in size
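A549 ARE_Fluc cells, 5000/well, 5% FBS OPTI-MEM; compounds in dose-response, 18-24 h at 37 °C/5% CO2; CellTiter-Fluor viability read (Ex 405/Em 525), then BugLite luciferase luminescence = Nrf2 activity.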
A549 tox-1 – Nrf2 qHTS screen for inhibitors: counterscreen for cytotoxicity; A549 ARE-Fluc cells, CellTiter-Fluor viability, 18-24 h; Potency, µM (series often up to 46 µM), for the others: top-dose activity change, negative = cytotoxicity, hits mostly inhibitors; 0.16% of 390,000 active; AID 504648, 2011; note: % is set by controls: 0 for no effect and ±100 for the full control effect
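Cytotoxicity counterscreen: CellTiter-Fluor fluorescence was measured in A549 ARE_Fluc cells after 18-24 h of compound exposure in a concentration series. The subsequent BugLite luminescent read reports ARE-luciferase activity.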
Mito fusion yeast – qHTS Assay for Small Molecule Inhibitors of Mitochondrial Division or Activators of Mitochondrial Fusion. S. cerevisiae fusion-defective mutant growth rescue, CellTiterGlo 48 h. Potency, µM (series often up to 46.1 µM), without a hit: at the top dose growth rescue (activation), most hits filed as activators. 0.23% of 320,000 active; note: % of control where 0% means no effect; nearly all actives have a fitted effect of over 45% in size
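Growth-rescue viability read-out: after 48 h at the non-permissive 37C in glycerol/ethanol YPEG, yeast mitochondrial fusion mutants are measured by CellTiterGlo luminescence; compounds (23 nl pinned per well) restoring growth score as division inhibitors or fusion activators.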
FLuc enzyme inh – Nrf2 qHTS screen for inhibitors: Purified Fluc Biochemical Counterscreen for Hit Validation; 4% of 1,400 active; purified firefly luciferase, luminescence inhibition; AID 720522, 2013; shares compounds with Nrf2 block; Potency, µM (doses to about 57.5 µM), for inactives: top-dose activity change, negative = inhibition, most hits filed as inhibitors; note: % is set by controls: 0 for no effect and ±100 for the full control effect; nearly all actives have a fitted effect of over 65% in size
A549 tox-2 – Nrf2 qHTS screen for inhibitors: A549 ARE-Fluc Cytotoxicity Counterscreen for Hit Validation; shares compounds with Nrf2 block; A549 ARE-Fluc cells, cytotoxicity counterscreen; Potency, µM (series often up to 46.1 µM), for inactives: at the top dose activity change, negative = cytotoxicity, hits mostly inhibitors; 2% of 1,400 active;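 note: cells exposed to compounds for 18 to 24 hours; % is set by controls: 0 for no effect and ±100 for the full control effect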
Nrf2 ARE inh – Nrf2 qHTS screen for inhibitors: Nrf2 A549 ARE-Fluc Confirmation Assay for Hit Validation. Potency, µM (highest dose often 46.1 µM), without a hit: at the highest dose activity change, negative = inhibition, most hits filed as inhibitors. 74% of 1,400 active. A549 ARE-firefly luciferase reporter, luminescence. shares compounds with Nrf2 block; note: % is set by controls: 0 for no effect and ±100 for the full control effect; nearly all actives have a fitted effect of over 65% in size
* hit, by the source's call; u = inconclusive; x = no result given; [ ] = remark or other dose. Calls come from the whole dose curve; as a rule, active = well fitted curve in the direction sought with a large enough effect; inconclusive = small, poorly fitted or top-dose-only effect, or another doubt; inactive = no such curve, though single readings can be large; an effect the other way counts as inactive or inconclusive. Potency is the fitted concentration of half-maximal effect.

SMILES | TrxR1 substrate | mIDH1 inhibitor | TrxR1 inh | Nrf2 block | A549 tox-1 | Mito fusion yeast | FLuc enzyme inh | A549 tox-2 | Nrf2 ARE inh
COc1cccc(NC(=O)c2ccc(-c3nc(COc4ccc(C)cc4)c(C)o3)cc2)c1 | 4.6% | 4.4% | -15.8% | 5.17µM* | -1.3% | x | -12.0% | -11.6% | u
NC(=O)c1c(-c2ccc(Cl)cc2Cl)csc1NC(=O)Cc1ccccc1 | 5.4%[57.1 µM] | 3.5% | 8.2%[57.1 µM] | 2.59µM* | -13.6% | -3.7% | -18.2% | 1.4% | 5.17µM*
Cc1cc(C)c2c(CC(=O)Nc3c(C(=O)Nc4ccc(Cl)cc4)oc4ccccc34)coc2c1 | 10.2% | -9.0% | -14.4% | u | -7.1% | x | x | x | x
Cc1ccc(-n2ncc3c2CCCC3NC(=O)c2ocnc2C)cc1C (stereo unspecified) | -2.8% | 0.7% | 6.0% | 2.31µM* | -16.8% | 1.1% | -0.3% | -1.6% | 3.26µM*
CC(Oc1ccc(Cl)cc1Cl)C(=O)Nc1ccc2oc(-c3ccncc3)nc2c1 (stereo unspecified) | 70.8% | -3.6% | 45.2% | 4.61µM* | u | 4.3% | 3.3% | -16.3% | 8.2µM*
COC(=O)[C@]1(C)CCC[C@@]2(C)C3CC[C@]4(OC(C)=O)C[C@@]3(CCC21)CC4=O (stereo partly specified) | -5.3% | 4.8% | 5.7% | u | 3.7% | 5.9% | x | x | x
COc1cc(C(CC(=O)Nc2cc(C)ccc2C)N2Cc3ccccc3C2=O)cc(OC)c1OC (stereo unspecified) | u | -5.3% | 9.1% | 24.0% | -2.6% | x | x | x | x
Cc1cc(C)nc(SCc2ccc(C(=O)NNC(=O)Nc3cccc(Cl)c3)cc2)n1 | -9.2% | -1.3% | 0.0% | 9.2µM* | u | 3.3% | -22.6% | u | 14.6µM*
O=[N+]([O-])c1ccc(N2CCOCC2)nc1 | -6.8% | -3.5% | -5.8% | -10.4% | u | -2.2% | x | x | x
COc1ccc(CC(=O)Nc2ccncc2Cl)cc1 | 2.6% | -6.8% | 32.0% | 5.17µM* | -0.8% | -2.3% | 1.8% | 7.5% | u
Cc1ccccc1S(=O)(=O)NC1OC(=O)C(Oc2ccccc2)=C1Br (stereo unspecified) | 6.2%[57.1 µM] | 0.9% | u | -0.9% | -0.2% | -2.6% | x | x | x
Cc1ccc(-c2cc[n+](Cc3ccccc3)cc2)cc1 | 26.1%[57.1 µM] | 0.9% | -3.4%[57.1 µM] | 7.31µM* | -8.0% | 2.6% | 0.9% | -1.5% | 9.2µM*
O=[N+]([O-])c1ccc(O)c(-c2nc(-c3ccccc3)c(-c3cccs3)[nH]2)c1 | -16.4% | 10.3% | -26.1% | 3.66µM* | x | -15.4% | -16.0% | u | 20.6µM*
COc1ccccc1-n1c(-c2ccccc2)c[n+]2c1CCc1ccccc1-2 | 4.9% | -1.4% | 8.9% | 3.66µM* | u | 1.1% | 2.0% | -10.5% | 8.2µM*
